Screening results deposited in PubChem BioAssay by The Scripps Research Institute Molecular Screening Center.
Rows were chosen to be rich in hits. Some 3.4% of all compounds tested hit in one or more screens of this group.
HGIII-sPLA2 inh: human group III sPLA2 inhibitors, primary screen, biochemical, QFRET, BODIPY PC-A2 liposome substrate. QFRET BODIPY PC-A2 liposome hydrolysis, fluorescence. 0.56% of 370,000 active. inhibition, % at 12.2 µM;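 active = inhibition above mean plus 3 SD of compounds lying within the high and low control bounds, cut at about 19% in these data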;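 also: 0% = median of test compound wells and 100% = no enzyme DMSO wells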
ADAM10 inh: human ADAM10 inhibitors, primary screen, biochemical, QFRET, HTS | Disintegrin and metalloproteinase domain-containing protein 10 (Homo sapiens), O14672 | recombinant ADAM10, EDANS/DABCYL FRET peptide cleavage, 3 h | inhibition, % at 7 µM | 0.62% of 370,000 active | AID 720582, 2013;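 active = inhibition above a per-campaign cutoff equal to the mean of compounds falling between control-based bounds plus 3 SD, cut at about 20% in these data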;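 also: 0% = DMSO wells while the 100% control is not disclosed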
PLC-gamma1 inh: PLC-gamma1 enzyme inhibitors, primary screen, biochemical, fluorescence, purified enzyme; inhibition, % at 12.2 µM; 0.84% of 370,000 active; fluorogenic substrate; AID 720700, 2013; in the data active = inhibition above about 9.5%
KLK7 zymogen act: proKLK7 zymogen activators, primary screen, biochemical, fluorescence intensity. Kallikrein-7 (Homo sapiens), P49862. purified proKLK7, EDANS-DABCYL substrate fluorescence; 100% is mature enzyme control, 0% vehicle. activation, % at 7 µM. 0.9% of 370,000 active. AID 652039, 2013;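 active = activation above the mean of all tested compounds plus 3 SD, computed per campaign excluding outliers beyond control limits, cut at about 13% in these data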
PLC-beta3 inh: human PLC-beta3 inhibitors, primary screen, biochemical, fluorescence. 1-phosphatidylinositol 4,5-bisphosphate phosphodiesterase beta-3 (Homo sapiens), Q01970. Purified PLC-beta3, fluorogenic substrate. inhibition, % at 12.2 µM. 0.18% of 370,000 active; in the data active = inhibition above about 11%;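 also: 0% = median of compound wells on plate and 100% = full blocker control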
Target sequence (Q01970 whole entry, looked up): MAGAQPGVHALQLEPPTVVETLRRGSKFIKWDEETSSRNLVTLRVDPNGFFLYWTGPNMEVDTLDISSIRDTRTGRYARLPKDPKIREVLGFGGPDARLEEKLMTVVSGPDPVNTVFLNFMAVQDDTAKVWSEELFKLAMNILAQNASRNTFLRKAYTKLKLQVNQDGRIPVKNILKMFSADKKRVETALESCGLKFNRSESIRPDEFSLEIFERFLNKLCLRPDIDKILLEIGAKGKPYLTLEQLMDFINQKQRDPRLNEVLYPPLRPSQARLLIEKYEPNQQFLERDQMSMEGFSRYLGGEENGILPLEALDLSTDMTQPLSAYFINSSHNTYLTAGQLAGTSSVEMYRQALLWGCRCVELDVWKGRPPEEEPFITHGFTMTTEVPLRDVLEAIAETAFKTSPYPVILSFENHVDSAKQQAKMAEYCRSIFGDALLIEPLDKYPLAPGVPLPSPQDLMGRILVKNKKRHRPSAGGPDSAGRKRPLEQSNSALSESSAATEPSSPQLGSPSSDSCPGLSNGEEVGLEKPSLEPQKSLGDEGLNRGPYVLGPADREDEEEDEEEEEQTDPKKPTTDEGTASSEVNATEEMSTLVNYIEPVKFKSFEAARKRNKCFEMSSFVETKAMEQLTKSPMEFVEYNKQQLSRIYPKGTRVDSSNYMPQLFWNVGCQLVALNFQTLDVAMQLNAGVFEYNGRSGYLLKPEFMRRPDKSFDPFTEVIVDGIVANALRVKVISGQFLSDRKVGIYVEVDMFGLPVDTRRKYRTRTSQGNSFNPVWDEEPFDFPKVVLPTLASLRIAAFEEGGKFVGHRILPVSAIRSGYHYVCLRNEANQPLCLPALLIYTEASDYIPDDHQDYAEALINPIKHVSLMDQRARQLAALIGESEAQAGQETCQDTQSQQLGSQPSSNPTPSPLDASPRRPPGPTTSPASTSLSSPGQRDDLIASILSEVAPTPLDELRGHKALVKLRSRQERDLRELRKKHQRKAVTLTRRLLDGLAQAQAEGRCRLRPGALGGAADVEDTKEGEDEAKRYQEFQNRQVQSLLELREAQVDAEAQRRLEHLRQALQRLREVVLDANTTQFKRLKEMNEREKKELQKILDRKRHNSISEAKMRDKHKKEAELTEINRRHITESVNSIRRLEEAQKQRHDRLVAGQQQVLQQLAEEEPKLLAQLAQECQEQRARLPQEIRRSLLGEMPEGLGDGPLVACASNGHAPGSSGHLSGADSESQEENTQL
ADAM17 inh: ADAM17 inhibitors, primary screen, biochemical, QFRET. inhibition, % at 6.95 µM. recombinant ADAM17, EDANS/DABCYL FRET peptide cleavage. 0.83% of 370,000 active. AID 720648, 2013;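 active = inhibition above the mean of compounds lying between control limits plus 3 SD, set per campaign, cut at about 8.5% in these data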;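 also: 0% = DMSO-only wells as the low control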
proKLK7 act conf: proKLK7 zymogen activators, confirmation, biochemical, fluorescence intensity, triplicate; shares compounds with KLK7 zymogen act; purified proKLK7, EDANS-DABCYL substrate fluorescence; scaled: vehicle 0, mature enzyme 100; activation, % at 7 µM; 68% of 3,200 active;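 active = activation, as change over the incubation, above the mean of all tested compounds plus 3 SD, cut at about 13% in these data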
EDANS-DABCYL int: EDANS-DABCYL substrate optical interference, artefact control for kallikrein-7 zymogen activator project, biochemical, fluorescence intensity, high throughput. activation, % at 7 µM. 80% of 3,200 active. AID 686952, 2013. no enzyme, 4 h; solvent 0%, active enzyme control 100%. shares compounds with KLK7 zymogen act;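 active = activation above the all-compound mean plus 3 SD, ignoring values outside control-based bounds, cut at about 4.8% in these data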;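 also: value is the 4 h activation minus the activation read at time zero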
Numbers without * were called inactive; i = inactive; x = no result given.

SMILES | HGIII-sPLA2 inh | ADAM10 inh | PLC-gamma1 inh | KLK7 zymogen act | PLC-beta3 inh | ADAM17 inh | proKLK7 act conf | EDANS-DABCYL int
Cc1cc(N2CCOCC2)nc2ccc(NC(=S)N3CCCCC3C)cc12 (stereo not drawn) | -5.5 | i | i | 20.8* | i | -347.9 | 12.5 | 14.9*
Cc1ccc(CN2CCC[C@]3(N[C@H](c4ccccc4)[C@@H]4C(=O)N(Cc5ccccc5)C(=O)[C@@H]43)C2=O)cc1 | -8.8 | -5.5 | 0.5 | -0.4 | -0.1 | -1.9 | x | x
COc1cccc(-c2nnc(SCC(=O)Nc3ccc(OCc4ccccc4)cc3)n2Cc2ccco2)c1 | -29.1 | 8.1 | -1.2 | 0.3 | -3.9 | 1.3 | x | x
COc1ccc2sc(C)cc(=O)c2c1 | 17.5 | i | -328.1 | 50.7* | -413.4 | -434.9 | 37.0* | 43.0*
O=C(O)c1ccc(N/N=C/C2=Cc3ccccc3OC2)cc1 | -34.7 | -29.0 | -77.9 | 14.5* | -115.4 | -10.2 | 4.3 | 11.0*
COC(=O)C1=C(C)N(Cc2ccc(C(F)(F)F)cc2)C(=NCc2ccc(C(F)(F)F)cc2)NC1c1ccc(F)cc1 (stereo not drawn) | -7.0 | 13.9 | 4.5 | 0.1 | 9.0 | 4.0 | x | x
COc1ccccc1CC(=O)NNC(=O)c1cccs1 | 3.8 | -1.8 | -0.2 | -0.1 | 3.2 | -1.3 | x | x
COCC(=O)N(C)c1nnc(-c2ccccn2)s1 | -1.7 | -230.8 | -8.4 | 63.2* | -6.9 | -64.3 | 82.2* | 77.3*
O=C1NC(c2ccco2)Nc2ccccc21 (stereo not drawn) | 11.3 | i | -323.4 | 16.0* | -434.8 | -305.6 | 16.8* | 17.9*
CCCCOCCCNC(=O)C[C@H]1C[C@@]2(C(=O)OC)C(=C[C@H](C(C)C)O[C@@H]2C2CC2)N(Cc2ccccc2)C1=O | 0.1 | -5.5 | 0.8 | -0.3 | -2.5 | -2.9 | x | x
Cc1onc(-c2ccccc2Cl)c1C(=O)NC(=S)Nc1ccccc1C(N)=O | -6.7 | -253.7 | -37.3 | 12.8* | -37.2 | -78.6 | 8.0 | 9.1*
CCOC(=O)c1cnn(-c2cc(C(C)(C)C)nc3c(-c4ccccc4)c(C)nn23)c1N | 4.2 | 2.9 | 0.5 | 0.1 | -0.9 | -5.3 | x | x
CCCCn1c(=NC(=O)c2ccco2)c(C(=O)OCC)cc2c(=O)n3cccc(C)c3nc21 | 11.2 | i | -185.0 | 18.1* | -227.2 | i | 2.4 | -0.9
CCCn1c(=N)c(C(=O)NC2CCCC2)cc2c(=O)n3cccc(C)c3nc21 | -9.8 | i | i | 132.9* | i | i | -16.8 | -41.4
Clc1ccc2nc3ccccn3c2c1 | 2.6 | i | i | 22.4* | i | i | 41.1* | 43.8*
CC1(C)CC(=O)C2=C(C1)N(CCN1CCOCC1)C1=C(C(=O)CC(C)(C)C1)C2c1ccc(Cl)cc1 | 15.0 | -232.1 | -82.0 | -4.8 | -118.7 | -64.6 | x | x
Cc1cc(C)c2c(N)c(C(=O)NN3CC(=O)N(c4ccccc4F)CC3=O)sc2n1 | 2.1 | i | i | 111.6* | i | -338.8 | 39.7* | 41.8*
CN(C(=O)C1CCCO1)c1nnc(-c2ccccn2)s1 (stereo not drawn) | 0.7 | i | -16.0 | 98.5* | -17.4 | -142.5 | 94.1* | 94.8*
COc1ccc(-c2oc3c4c2C(=O)OCCOC4CCC3)cc1 (stereo not drawn) | -2.8 | i | -375.9 | 14.9* | i | -200.3 | 7.0 | 7.8*
COc1ccccc1C(=O)Nc1ccnn1C1CCN(Cc2ccccc2OCCO)CC1 | 3.2 | -6.5 | -2.1 | 0.6 | -4.9 | -4.8 | x | x
O=C(O)c1cc(N=Cc2c(O)c3ccccc3oc2=O)ccc1O | -3.8 | -91.6 | i | 149.6* | i | -33.5 | 398.3* | 354.6*
Cc1cc(=O)oc2cc3c(cc12)OCCO3 | 4.1 | i | -169.1 | 7.6 | -192.3 | -220.0 | x | x
Nc1nn2cc(-c3ccccc3)nc2c2ccccc12 | 0.2 | i | i | 65.9* | i | i | 55.0* | 53.4*
Nc1ccc2nn(-c3ccccc3)nc2c1 | -1.1 | -318.5 | i | 29.9* | i | -96.0 | 66.4* | 67.6*
O=C(c1cccs1)N1C[C@@H](n2cc(C3CC3)nn2)[C@H](O)C[C@@H]1c1ccccc1 | 0.2 | 9.3 | 1.8 | -0.1 | -1.1 | -0.1 | x | x
SMILES | HGIII-sPLA2 inh | ADAM10 inh | PLC-gamma1 inh | KLK7 zymogen act | PLC-beta3 inh | ADAM17 inh | proKLK7 act conf | EDANS-DABCYL int
O=[N+]([O-])c1ccc(Nc2ccccc2)c2nonc12 | 1.5 | 9.4 | -1.4 | 0.1 | -7.6 | 0.0 | x | x
O=C(Nc1ccccc1C(=O)Nc1ccccc1C(=O)NCc1ccco1)c1ccco1 | -34.4 | -24.9 | -131.1 | 19.8* | -154.3 | -16.2 | -103.5 | -119.2
CCN(CC)CCNC(=O)c1cc2c(-c3cccc(OC)c3)nn(C)c2s1 | -9.4 | -306.1 | -249.7 | 24.2* | -374.9 | -105.1 | 5.7 | 6.9*
CCOC(=O)N1CCN(C(=O)COC(=O)c2ccccc2NCCO)CC1 | 9.3 | i | i | 24.9* | i | i | 27.8* | 38.1*
CCCc1cc(NCCCN(C)C)n2c(nc3ccccc32)c1C#N | -7.2 | i | i | 83.4* | i | i | 12.4 | 20.4*
C#CCNC(=O)C[C@H]1C[C@@]2(C(=O)OC)C(=C[C@H](COCc3ccccc3)O[C@@H]2C)N(CCc2ccc(OC)c(OC)c2)C1=O | -2.2 | -7.0 | -2.3 | 0.6 | 2.2 | -5.7 | x | x
CC(C)CCNC(=O)c1cc(-c2ccco2)nc2ccccc12 | 0.6 | i | i | 12.8* | i | i | -32.2 | -60.2
COc1cc2cc(C(c3nnnn3C(C)(C)C)N3CCc4ccccc4C3)c(=O)[nH]c2cc1OC (stereo not drawn) | -0.5 | -391.7 | -177.2 | 24.8* | -267.2 | -134.7 | 4.9 | 1.9
COc1ccc(S(=O)(=O)N2CCCCC2)cc1NC(=O)Cc1c[nH]c2ccccc12 | -71.4 | 8.7 | 0.3 | 0.1 | 0.9 | 1.5 | x | x
CC(=O)NCCC(=O)Nc1sc2c(c1-c1nc3ccccc3[nH]1)CCCC2 | -7.5 | -91.5 | -324.0 | 2.1 | -381.1 | -41.4 | x | x
O=C(NN=C1CCCC1)c1cc(Cl)cc(Cl)c1O | 6.7 | -273.9 | -173.4 | 17.5* | -195.5 | -112.0 | 12.2 | 15.4*
CC1(C)C=C2C(N(Cc3ccc4c(c3)OCO4)C(=N)N2C(=O)OCc2ccccc2)n2c(=O)n(-c3ccccc3)c(=O)n21 (stereo not drawn) | 10.8 | -7.2 | -11.9 | x | -14.9 | -4.2 | x | x
COc1cccc(CN(Cc2ccco2)C(c2ccc(F)cc2)c2nnnn2C(C)(C)C)c1 (stereo not drawn) | -5.9 | 1.4 | 1.6 | 0.3 | -2.5 | -2.0 | x | x
